The entries come from a sample that favours the strongest signals as a whole.
Tests used:
Assay in all cases: glycan array binding signal (z-score within array); higher = stronger binding
Conditions in all cases: glycan notation: IUPAC condensed, linker removed
[1] = biological target: Fuc(a1-2)Gal(b1-3)GalNAc(b1-3)Gal(a1-4)Gal(b1-4)Glc
In short: (§1)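 Columns mapping to the same glycan were averaged after glycan names were converted to IUPAC-condensed notation. The data come from 3228 arrays in the Consortium for Functional Glycomics database, limited to those with an available protein sequence. Binding is reported as a within-array Z-score averaged across arrays of one protein sequence and across linkers.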

[2] = biological target: Fuc(a1-2)Gal(b1-3)GlcNAc(b1-3)[Gal(b1-4)GlcNAc(b1-6)]Gal(b1-4)Glc
In short: as §1

[3] = biological target: Fuc(a1-2)Gal(b1-3)[Fuc(a1-4)]GlcNAc(b1-2)Man(a1-3)[Fuc(a1-2)Gal(b1-3)[Fuc(a1-4)]GlcNAc(b1-2)Man(a1-6)]Man(b1-4)GlcNAc(b1-4)[Fuc(a1-6)]GlcNAc(b1-4)[Fuc(a1-6)]GlcNAc
In short: as §1

[4] = biological target: Fuc(a1-2)Gal(b1-4)GlcNAc(b1-3)GalNAc
In short: as §1

[5] = biological target: Fuc(a1-2)Gal(b1-4)GlcNAc(b1-3)[Fuc(a1-2)Gal(b1-4)GlcNAc(b1-6)]GalNAc
In short: as §1

[6] = biological target: Fuc(a1-2)Gal(b1-4)GlcNAc(b1-3)[Fuc(a1-3)[Gal(b1-4)]GlcNAc(b1-6)]Gal(b1-4)Glc
In short: as §1

[7] = biological target: Fuc(a1-2)Gal(b1-4)[Fuc(a1-3)]GlcNAc
In short: as §1

[8] = biological target: Fuc(a1-2)[Gal(a1-3)]Gal(b1-3)GlcNAc(b1-6)GalNAc
In short: as §1

[9] = biological target: Fuc(a1-2)[Gal(a1-3)]Gal(b1-4)GlcNAc(b1-2)Man(a1-3)[Fuc(a1-2)[Gal(a1-3)]Gal(b1-4)GlcNAc(b1-2)Man(a1-6)]Man(b1-4)GlcNAc(b1-4)GlcNAc
In short: as §1

[10] = biological target: Fuc(a1-2)[Gal(a1-4)]Gal(b1-4)GlcNAc
In short: as §1

[11] = biological target: Fuc(a1-2)[GalNAc(a1-3)]Gal(b1-4)GlcNAc(b1-6)GalNAc
In short: as §1

Gal(a1-3)Gal(b1-3)GlcNAc = biological target: Gal(a1-3)Gal(b1-3)GlcNAc
In short: as §1

[12] = biological target: Gal(a1-3)Gal(b1-3)GlcNAc(b1-2)Man(a1-3)[Gal(a1-3)Gal(b1-3)GlcNAc(b1-2)Man(a1-6)]Man(b1-4)GlcNAc(b1-4)GlcNAc
In short: as §1

[13] = biological target: Gal(a1-3)[Gal(a1-4)]Gal(b1-4)GlcNAc
In short: as §1

Gal(a1-4)GlcNAc = biological target: Gal(a1-4)GlcNAc
In short: as §1

[14] = biological target: Gal(b1-3)GlcNAc(b1-3)Gal(b1-4)GlcNAc(b1-6)[Gal(b1-3)GlcNAc(b1-3)]Gal(b1-4)Glc
In short: as §1

[15] = biological target: Gal(b1-3)[Fuc(a1-4)]GlcNAc(b1-2)Man(a1-3)[Gal(b1-3)[Fuc(a1-4)]GlcNAc(b1-2)Man(a1-6)]Man(b1-4)GlcNAc(b1-4)[Fuc(a1-6)]GlcNAc
In short: as §1

Gal(b1-4)Glc = biological target: Gal(b1-4)Glc
In short: as §1

Gal(b1-4)Glc6S = biological target: Gal(b1-4)Glc6S
In short: as §1

[16] = biological target: Gal(b1-4)GlcNAc(b1-3)Gal(b1-3)GlcNAc
In short: as §1

[17] = biological target: Gal(b1-4)GlcNAc(b1-3)Gal(b1-4)GlcNAc(b1-2)[Gal(b1-4)GlcNAc(b1-3)Gal(b1-4)GlcNAc(b1-6)]Man(a1-6)[Gal(b1-4)GlcNAc(b1-3)Gal(b1-4)GlcNAc(b1-2)Man(a1-3)]Man(b1-4)GlcNAc(b1-4)[Fuc(a1-6)]GlcNAc
In short: as §1

[18] = biological target: Gal(b1-4)GlcNAc(b1-3)Gal(b1-4)GlcNAc(b1-3)Gal(b1-4)GlcNAc(b1-3)Gal(b1-4)GlcNAc(b1-3)Gal(b1-4)GlcNAc(b1-3)Gal(b1-4)GlcNAc(b1-2)Man(a1-3)[Gal(b1-4)GlcNAc(b1-3)Gal(b1-4)GlcNAc(b1-3)Gal(b1-4)GlcNAc(b1-3)Gal(b1-4)GlcNAc(b1-3)Gal(b1-4)GlcNAc(b1-3)Gal(b1-4)GlcNAc(b1-2)Man(a1-6)]Man(b1-4)GlcNAc(b1-4)GlcNAc
In short: as §1

[19] = biological target: Gal(b1-4)GlcNAc(b1-3)Gal(b1-4)GlcNAc(b1-3)GalNAc
In short: as §1

[20] = biological target: Gal(b1-4)GlcNAc(b1-3)[Gal(b1-4)GlcNAc(b1-6)]Gal(b1-4)GlcNAc
In short: as §1

Gal4S(b1-4)GlcNAc = biological target: Gal4S(b1-4)GlcNAc
In short: as §1

Gal6S(b1-3)GlcNAc = biological target: Gal6S(b1-3)GlcNAc
In short: as §1

[21] = biological target: GalNAc(b1-3)Gal(a1-4)Gal(b1-4)GlcNAc(b1-3)Gal(b1-4)Glc
In short: as §1

GalNAc(b1-4)Gal(b1-4)Glc = biological target: GalNAc(b1-4)Gal(b1-4)Glc
In short: as §1

GalNAc6S(b1-4)GlcNAc = biological target: GalNAc6S(b1-4)GlcNAc
In short: as §1

[22] = biological target: GlcNAc(a1-4)Gal(b1-4)GalNAc
In short: as §1

[23] = biological target: GlcNAc(a1-4)Gal(b1-4)GlcNAc
In short: as §1

[24] = biological target: GlcNAc(a1-4)Gal(b1-4)GlcNAc(b1-3)Gal(b1-4)GlcNAc(b1-3)Gal(b1-4)GlcNAc
In short: as §1

[25] = biological target: GlcNAc(b1-2)Man(a1-3)[GlcNAc(b1-2)Man(a1-6)]Man(b1-4)GlcNAc(b1-4)[Fuc(a1-6)]GlcNAc
In short: as §1

[26] = biological target: GlcNAc(b1-2)Man(a1-3)[GlcNAc(b1-4)][GlcNAc(b1-2)Man(a1-6)]Man(b1-4)GlcNAc(b1-4)[Fuc(a1-6)]GlcNAc
In short: as §1

[27] = biological target: Man(a1-3)[Man(a1-6)]Man(a1-6)[Man(a1-3)]Man(b1-4)GlcNAc(b1-4)GlcNAc
In short: as §1

Man(b1-4)GlcNAc = biological target: Man(b1-4)GlcNAc
In short: as §1

[28] = biological target: Neu5Ac(a2-3)Gal(b1-3)GalNAc(b1-3)Gal(a1-4)Gal(b1-4)Glc
In short: as §1

[29] = biological target: Neu5Ac(a2-3)Gal(b1-4)GlcNAc(b1-2)Man(a1-3)[GlcNAc(b1-4)][Neu5Ac(a2-3)Gal(b1-4)GlcNAc(b1-2)Man(a1-6)]Man(b1-4)GlcNAc(b1-4)GlcNAc
In short: as §1

[30] = biological target: Neu5Ac(a2-3)Gal(b1-4)GlcNAc(b1-3)Gal(b1-4)GlcNAc(b1-3)Gal(b1-4)GlcNAc(b1-2)Man(a1-3)[Neu5Ac(a2-3)Gal(b1-4)GlcNAc(b1-3)Gal(b1-4)GlcNAc(b1-3)Gal(b1-4)GlcNAc(b1-2)Man(a1-6)]GalNAc
In short: as §1

[31] = biological target: Neu5Ac(a2-3)Gal(b1-4)GlcNAc(b1-3)[Neu5Ac(a2-3)Gal(b1-4)GlcNAc(b1-6)]GalNAc
In short: as §1

Neu5Ac(a2-3)GalNAc = biological target: Neu5Ac(a2-3)GalNAc
In short: as §1

[32] = biological target: Neu5Ac(a2-3)[GalNAc(b1-4)]Gal(b1-4)GlcNAc
In short: as §1

[33] = biological target: Neu5Ac(a2-6)Gal(b1-4)GlcNAc(b1-2)Man(a1-3)[Man(a1-6)]Man(b1-4)GlcNAc(b1-4)GlcNAc
In short: as §1

[34] = biological target: Neu5Ac(a2-6)Gal(b1-4)GlcNAc(b1-2)Man(a1-6)[Man(a1-3)]Man(b1-4)GlcNAc(b1-4)GlcNAc
In short: as §1

[35] = biological target: Neu5Ac(a2-6)Gal(b1-4)GlcNAc(b1-2)[Neu5Ac(a2-6)Gal(b1-4)GlcNAc(b1-4)]Man(a1-3)[GlcNAc(b1-4)][Neu5Ac(a2-6)Gal(b1-4)GlcNAc(b1-4)Man(a1-6)]Man(b1-4)GlcNAc(b1-4)GlcNAc
In short: as §1

[36] = biological target: Neu5Ac(a2-6)Gal(b1-4)GlcNAc(b1-3)Gal(b1-4)GlcNAc(b1-3)Gal(b1-4)GlcNAc(b1-2)Man(a1-3)[Neu5Ac(a2-6)Gal(b1-4)GlcNAc(b1-3)Gal(b1-4)GlcNAc(b1-3)Gal(b1-4)GlcNAc(b1-2)Man(a1-6)]GalNAc
In short: as §1

[37] = biological target: Neu5Ac(a2-6)Gal(b1-4)GlcNAc(b1-3)Gal(b1-4)GlcNAc(b1-6)[Gal(b1-3)]GalNAc
In short: as §1

[38] = biological target: Neu5Ac(a2-6)Gal(b1-4)GlcNAc(b1-3)Gal(b1-4)[Fuc(a1-3)]GlcNAc(b1-3)Gal(b1-4)[Fuc(a1-3)]GlcNAc
In short: as §1

[39] = biological target: Neu5Ac(a2-6)Gal(b1-4)GlcNAc(b1-3)GalNAc
In short: as §1

[40] = biological target: Neu5Ac(a2-6)GlcNAc(b1-4)GlcNAc(b1-4)GlcNAc
In short: as §1

Neu5Ac(a2-8)Neu5Ac = biological target: Neu5Ac(a2-8)Neu5Ac
In short: as §1

[41] = biological target: Neu5Ac(a2-8)Neu5Gc(a2-3)Gal(b1-4)GlcNAc
In short: as §1

[42] = biological target: Neu5Gc(a2-3)Gal(b1-4)GlcNAc
In short: as §1

B1: PX14375F-bfa-539-21-539 (Bacteroides fragilis) (protein)
chain: EDFLQKDPPSSPSQSVFWQKKSDFESALAGTYSVMYSGVFSQIMPCLDGLTDNAIVQHSEGTYGWAKTIAQGDLTPNQGGFVTDIYGNCYKGIARVHILMEQLDQYTGSDISADEKKFMLAQCKALRGYFYSWLYQCYKEVPVVTQSLDLNTMYQPKATRAEVLNRVMTDYDEAISELPDKLYSDSQTSGRFTVSAVKALKARILLFDAYDSNGKAISSKMEEVLTLLQSIKGYSLAARVRDNFISEKQLASPEIMFSVRFLRPNLTHSMDLYYGAWAVLDPTRNMVDAFECTDGKPWGESPLTVRPDESILYGNDDALKKAERAKMFMNRDRRLYESVNHSMMANFVDDGFKDEEVQVNESNNKGPTGFSALKYVQPTDVTPGYSTVSDADIVVLRYAHVLLMIAEAENEAHGATTTALNAINEVRTRSGQPAIEAGISQDDLRERIRNEWRIETCFEGLRYFQLKRWKLMDKRVNGVEDPAYPGYIKVYKPAFEFFPIPQSEIDKAGGVLKQDPAYE
glycan array binding signal (z-score) [1]: 1.21
glycan array binding signal (z-score) [2]: -0.583
glycan array binding signal (z-score) [3]: 0.238
glycan array binding signal (z-score) [4]: 0.334
glycan array binding signal (z-score) [5]: 0.212
glycan array binding signal (z-score) [6]: 0.539
glycan array binding signal (z-score) [7]: -0.409
glycan array binding signal (z-score) [8]: -0.329
glycan array binding signal (z-score) [9]: 6.22
glycan array binding signal (z-score) [10]: 2.7
glycan array binding signal (z-score) [11]: -0.169
glycan array binding signal (z-score) (Gal(a1-3)Gal(b1-3)GlcNAc): -0.042
glycan array binding signal (z-score) [12]: 2.35
glycan array binding signal (z-score) [13]: 3.97
glycan array binding signal (z-score) (Gal(a1-4)GlcNAc): -0.504
glycan array binding signal (z-score) [14]: -0.107
glycan array binding signal (z-score) [15]: 2.29
glycan array binding signal (z-score) (Gal(b1-4)Glc): -0.577
glycan array binding signal (z-score) (Gal(b1-4)Glc6S): 0.083
glycan array binding signal (z-score) [16]: -0.243
glycan array binding signal (z-score) [17]: 5.95
glycan array binding signal (z-score) [18]: 4.05
glycan array binding signal (z-score) [19]: 2.44
glycan array binding signal (z-score) [20]: 0.637
glycan array binding signal (z-score) (Gal4S(b1-4)GlcNAc): -0.679
glycan array binding signal (z-score) (Gal6S(b1-3)GlcNAc): -0.321
glycan array binding signal (z-score) [21]: -0.311
glycan array binding signal (z-score) (GalNAc(b1-4)Gal(b1-4)Glc): 0.504
glycan array binding signal (z-score) (GalNAc6S(b1-4)GlcNAc): -0.468
glycan array binding signal (z-score) [22]: -0.334
glycan array binding signal (z-score) [23]: 0.011
glycan array binding signal (z-score) [24]: -0.081
glycan array binding signal (z-score) [25]: -0.47
glycan array binding signal (z-score) [26]: -0.471
glycan array binding signal (z-score) [27]: -0.28
glycan array binding signal (z-score) (Man(b1-4)GlcNAc): -0.448
glycan array binding signal (z-score) [28]: -0.715
glycan array binding signal (z-score) [29]: 0.245
glycan array binding signal (z-score) [30]: 4.15
glycan array binding signal (z-score) [31]: -0.205
glycan array binding signal (z-score) (Neu5Ac(a2-3)GalNAc): -0.323
glycan array binding signal (z-score) [32]: -0.459
glycan array binding signal (z-score) [33]: -0.309
glycan array binding signal (z-score) [34]: -0.518
glycan array binding signal (z-score) [35]: -0.061
glycan array binding signal (z-score) [36]: 2.67
glycan array binding signal (z-score) [37]: -0.919
glycan array binding signal (z-score) [38]: -0.045
glycan array binding signal (z-score) [39]: -0.096
glycan array binding signal (z-score) [40]: -0.585
glycan array binding signal (z-score) (Neu5Ac(a2-8)Neu5Ac): -0.05
glycan array binding signal (z-score) [41]: 15.8
glycan array binding signal (z-score) [42]: -0.782
